Sampled rows, rich in hits. Any-hit rate of the full collection: about 2.1%.
Abeta yeast res: A-beta toxicity reversal in yeast | yeast expressing A-beta42, growth rescue, OD600, 48 h; response scale: 0% DMSO, 100% iron-clioquinol control | Potency, µM (doses to about 46.1 µM), hits mostly activators | hit rate 0.063% among 410,000 | AID 1347071; also: nearly all actives have a fitted effect of over 55% in size
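Yeast growth medium received pinned compounds, then yeast cells expressing toxic A-beta were added; plates incubated at 30 C for 48 hr. Growth read as absorbance at 600 nm, normalized to DMSO and equimolar FeCl3 plus clioquinol controls.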
TDP-43 yeast inh: inhibitors of TDP-43 toxicity in yeast. AID 652104. TDP-43 expressing yeast growth rescue, BacTiter-Glo, 24 h. hit rate 1.8% among 410,000. Potency, µM (titrated, usually from 46.1 µM), inactives show at the top dose growth rescue (activation), actives largely listed as activators; also: % of control where 0% means no effect; nearly all actives have a fitted effect of over 50% in size
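Cell-based yeast growth screen: TDP-43 expression induced in galactose, inoculum OD600=0.02 after raffinose pregrowth to mid-log. Read-out BacTiter-Glo luminescence at 24 hr, 30 deg C; inhibition of toxicity seen as signal increase.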
FUS yeast rescue: suppressors of FUS proteinopathy in yeast. S. cerevisiae FUS-expressing, growth rescue, OD600, 24 h. hit rate 0.24% among 390,000. Potency, µM (series often up to 76.6 µM), hits mostly activators;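 also: plate controls were DMSO vehicle for no effect and reference control for full effect; nearly all actives have a fitted effect of over 55% in size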
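Yeast FUS proteinopathy model; galactose-induced FUS (2%), starting OD 0.005. Cpds in dilution series, 24hr, 30C, 99% humidity. Abs 600 nm growth. Pos ctrl CP55940 (top 92uM final); neg ctrl DMSO.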
aSyn yeast inh: rescues yeast growth from alpha-synuclein toxicity; hit rate 0.14% among 370,000; Yeast expressing alpha-synuclein, growth rescue, BacTiter-Glo, 24 h; AID 652106; Potency, µM (doses to about 46.1 µM), inactives show at the highest dose growth rescue (activation), most hits filed as activators; also: % of control where 0% means no effect; nearly all actives have a fitted effect of over 65% in size
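Readout is rescue of growth in alpha-synuclein-expressing yeast, so inhibitors of toxicity appear as activators. Growth after 24 hr at 30 deg C in galactose medium is quantified by luminescence.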
Active calls of the source: *; i = inactive; ? = inconclusive; nt = no result given; [ ] = dose if it differs, or a comment. Calls follow the shape of the dose curve; as a rule, active = well fitted curve in the direction sought with a large enough effect; inconclusive = small, poorly fitted or top-dose-only effect, or another doubt; inactive = no such curve, though single readings can be large; an effect the other way counts as inactive or inconclusive. Potency is read from the fitted curve at half-maximal effect.

SMILES	Abeta yeast res	TDP-43 yeast inh	FUS yeast rescue	aSyn yeast inh
COc1cccc(NC(=O)C(C)N2C(=O)c3ccccc3S2(=O)=O)c1 (stereo unspecified)	i	9.5%	i	2.5%
CSc1cnnc2ccccc12	i	10.2%	nt	-0.3%
CC(=O)c1cccc(Nc2ccc(Br)cc2)c1	i	14.1µM*	i	-13.1%
CCC1CCCCN1C(=S)NC(=O)c1cc(Br)ccc1Cl (stereo unspecified)	11.2µM*	28.2µM*	i	?
COc1cc2c(cc1OC)C(c1ccc(Cl)cc1)N(c1ccc(C)c(F)c1)C(=O)C2 (stereo unspecified)	i	35.5µM*	?	nt
COc1cc(C(=O)OCC(=O)Nc2ccc3c(c2)OC(F)(F)O3)ccc1OCc1c(C)noc1C	i	35.5µM*	i	1.5%
Cc1ccc(-c2ccc(=O)[nH]n2)cc1	i	?	i	0.5%
Cc1c(C(=O)N2CCN(c3ccccc3)CC2)oc2c(Cl)cccc12	i	?	i	2.0%
CC1(C)SC2c3ccccc3C(=O)N2[C@@H]1C(=O)NC1CC1 (stereo partly specified)	i	1.26µM*	i	-4.6%
Cc1cc(-c2cccc([N+](=O)[O-])c2)nc2ccccc12	i	11.2µM*	i	-2.3%
N/C(Cc1cccc2ccccc12)=N\OC(=O)COc1ccccc1	i	22.4µM*	nt	-23.8%
CCCCOc1ccc(CNC(=O)Cn2ncn3c(cc4cc(F)ccc43)c2=O)cc1	i	?	i	nt
Cc1nc(-c2cc(-c3ccc(Cl)cc3)no2)cs1	i	17.2%	i	-1.4%
Cc1cccc(-n2ccnc2SCC(=O)Nc2ccc3c(c2)OCO3)c1	i	20µM*	i	10.3%
CCCOc1ccccc1N/C(N)=N/c1nc(C)cc(C)n1	i	-23.2%	i	-7.6%
CCOC(=O)C1=CCN(S(=O)(=O)c2cccc(Cl)c2)C1c1ccc(Br)cc1 (stereo unspecified)	i	0.0%	?	20µM*
CCCCOc1ccc(CNC(=O)CCCN2C(=O)CSc3c2c(C)nn3-c2ccccc2)cc1	i	28.2µM*	?	nt
Cc1ccc(C)c(C(=O)COC(=O)c2n[nH]c3ccccc23)c1	i	20µM*	i	?
CCOc1ccc(-c2[nH]ncc2Oc2ccccc2OCC)c(O)c1	i	17.8µM*	i	?
Cc1ccc(CNc2oc(-c3ccc(COc4ccc(Cl)cc4)o3)nc2C#N)cc1	i	5.7%	i	nt
Cc1ccccc1NC(=S)NC(=O)/C=C/c1ccco1	i	10µM*	8.91µM*	-10.6%
Cc1ccc(NC(=O)C2(C)CCN2C(=O)c2ccccc2CCc2ccccc2)cc1C (stereo unspecified)	i	19.7%	i	14.4%
O=[N+]([O-])c1cccc(-c2nc(-c3cccs3)c(-c3cccs3)[nH]2)c1	?	8.6%	i	-9.3%
COc1ccc2cc(C#N)c(Cl)nc2c1	i	-7.6%	i	6.0%
COc1ccc(/C(N)=N/OC(=O)CC2CCCCC2)cc1OC	i	22.4µM*	?	0.7%
SMILES	Abeta yeast res	TDP-43 yeast inh	FUS yeast rescue	aSyn yeast inh
Cc1ccc(NC(=O)c2oc3ccccc3c2COC(C)C)cc1S(=O)(=O)N1CCOCC1	i	?	?	15.2%
CCC1CCCCN1S(=O)(=O)c1ccc2c(c1)CCN2C(=O)C1CCC1 (stereo unspecified)	i	35.5µM*	i	8.3%
CN(C)c1nc(C(=O)Nc2ccccc2)nc(N(C)C)n1	i	6.8%	i	0.2%
C=Cc1cccc(NC(=O)COc2ccccc2)c1	i	26.8%	i	3.3%
Cc1ccc(S(=O)(=O)N(CC(=O)N2CCC(C(N)=O)CC2)Cc2ccc(F)cc2)cc1	i	-25.4%	i	-4.8%
COc1ccc(N2CCN(C(=O)Oc3ccc([N+](=O)[O-])cc3)CC2)cc1	i	?	i	-7.7%
Cc1cccc(CN[C@@H]2CC[C@@]34CCCN3C(=O)CCC[C@H]4C2)c1	nt	nt	i	nt
O=C(CSc1nnc(-c2ccccc2)n1-c1ccc(Cl)cc1)Nc1ccccc1-c1ccccc1	nt	nt	8.91µM*	nt
COc1ccc(C2=CC(=O)C[C@H](c3ccc4c(c3)OCO4)C2)cn1	i	14.2%	i	2.0%
COc1ccc(OCC(=O)Nc2ccc(C(=O)OCc3cc(=O)n4nc(C)sc4n3)cc2)cc1	i	-3.4%	i	nt
COc1ccc(C(=O)CCC(=O)Nc2cc(C)ccc2C)cc1	i	11.2µM*	i	nt
Oc1ccc(Br)cc1-c1cc(-c2ccccc2)n[nH]1	?	24.7%	i	-0.2%
O=C(c1ccco1)c1cn(CCOc2ccc(F)cc2)c2ccccc12	i	17.8µM*	i	nt
Cc1cccc(N2CCN(C(=O)Cn3ncc4c3-c3ccccc3OC4)CC2)c1C	i	17.8µM*	?	nt
CCCC[C@@H]1Cc2[nH][nH]c(=O)c2[C@H](c2cccc3ccccc23)O1	i	11.2µM*	i	-1.4%
Cc1ccc(NC(/C=C/N(C)C)=C/C(=O)C(F)(F)F)c(C)c1	i	-9.3%[1.82 µM]	i	4.5%
CCCNC(=O)C1CN(S(=O)(=O)c2ccc(C)cc2)c2ccccc2O1 (stereo unspecified)	i	-13.4%	i	7.4%
S=C1NCN(Cc2cccnc2)CN1Cc1ccccc1	i	8.5%	i	1.8%
COC(=O)C1(C(=O)OC)C[C@H](c2ccc(OC)cc2)N(Cc2ccccc2OC)[C@@H]1c1ccc(OC)cc1	i	3.9%	i	2.1%
O=c1[nH]c(=O)n(C(c2ccccc2)(c2ccccc2)c2ccccc2)cc1N(CCO)CCO	i	20µM*	nt	18.4%
Cc1cccc(-c2cnn(-c3ccccc3)c2N)c1	i	?	i	0.9%
Cc1cc(Nc2ccccc2)n(-c2cccc(Cl)c2)n1	i	14.1µM*	i	-8.6%
O=C(c1c(F)cccc1F)N1CCN(c2cccc(C(F)(F)F)c2)CC1	i	15.8µM*	i	14.0%
CCSc1ccc(-c2cc(NC=O)c3ncc(-c4cccc(C(=O)N(C)C)c4)n3c2)cc1	i	5.1%	25.1µM*	6.1%
CC(=O)OC[C@@H]1CN(Cc2ccccc2)C[C@H](n2cnc3c(NC(C)C)ncnc32)O1	i	19.8%	i	-3.0%
COC(=O)NNC(=O)c1ccc(C)c(Br)c1	?	20µM*	nt	2.4%
Clc1ccc(N2COC3c4cccc5cccc(c45)C32)cc1 (stereo unspecified)	i	10µM*	i	12.5%

Assay outcomes (PubChem)
